Results taken from the supplement of paper PMC8975748.
Where a name gives a salt, the structure may show the parent alone.

system: Saccharomyces cerevisiae BY4741 SeMeCo community; assay: z-score of subpopulation abundance vs DMSO median, subpopulation auxotrophic for HUM; higher = larger share of this subpopulation than in DMSO controls; conditions: 10 µM; 24 h; SM minimal medium; subpopulation (auxotrophy): HUM
Experimental: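 Fluorescent four-plasmid SeMeCo (self-establishing metabolically cooperating S. cerevisiae BY4741 community; plasmids pH-mRuby2, pL-mWasabi, pU-eCFP, pM-TagRFP657) was grown 24 h in minimal SM medium with each Selleck FDA-approved drug at 10 µM in 384-well plates. Cells were fixed and imaged by high-content confocal microscopy. For each auxotrophic subpopulation (and the prototroph), a z-score gives the deviation from the DMSO vehicle-control population median.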

Compound | z-score of subpopulation abundance
NCCc1c[nH]c2ccc(O)cc12 [Serotonin HCl] | 0.18
Cn1cc(C2=C(c3cn(C4CCN(Cc5ccccn5)CC4)c4ccccc34)C(=O)NC2=O)c2ccccc21 | -0.32
CN(C)C(=O)Oc1cccc([N+](C)(C)C)c1 [Neostigmine Bromide] | -0.37
CCC1=C[C@H]2CN3CCc4c([nH]c5ccccc45)[C@](C(=O)OC)(C2)[C@H]13 [Catharanthine] | 0.29
CCCN1C[C@H](CSC)C[C@@H]2c3cccc4[nH]cc(c34)C[C@H]21 [Pergolide Mesylate] | -0.74
Nc1nc(N)nc(NC2CC2)n1 [Cyromazine] | -0.23
NCC(O)c1ccc(O)cc1 (racemic) [(+,-)-Octopamine HCl] | -0.21
CC1(C)SC2C(N)C(=O)N2C1C(=O)O (stereo not given) [6-Aminopenicillanic acid] | 0.65
C[CH2][Hg][S]c1ccccc1C(=O)[O-].[Na+] [Thimerosal] | 14.9
COc1ccc(C(CN(C)C)C2(O)CCCCC2)cc1 (stereo not given) [Venlafaxine] | 0.51
CN1[C@@H]2C[C@@H](OC(=O)[C@H](CO)c3ccccc3)C[C@H]1[C@@H]1O[C@@H]12 [Scopolamine HBr trihydrate] | -0.05
C[N+]1(C)[C@@H]2C[C@@H](OC(=O)[C@H](CO)c3ccccc3)C[C@H]1[C@@H]1O[C@@H]12 [Methscopolamine] | 0.63
CN(C)[C@@H]1C(=O)C(C(N)=O)=C(O)[C@@]2(O)C(=O)C3=C(O)c4c(O)cccc4[C@@](C)(O)[C@H]3[C@H](O)[C@@H]12 [Oxytetracycline Dihydrate] | -0.79
COc1ccc2[nH]cc(CCN)c2c1 [5-Methoxytryptamine] | 0.46
C=C(C)[C@H]1Cc2c(ccc3c2O[C@@H]2COc4cc(OC)c(OC)cc4[C@@H]2C3=O)O1 [Rotenone (Barbasco)] | 0.94
C[C@H]1O[C@H](O[C@H]2[C@H](O)[C@@H](O)[C@@H](O)[C@H](O)[C@@H]2O)[C@@H](N)C[C@@H]1NC(=N)C(=O)O [Kasugamycin hydrochloride] | -0.14
COc1cc2c(cc1OC)C1CC(=O)C(CC(C)C)CN1CC2 (stereo not given) [Tetrabenazine (Xenazine)] | -0.9
CC[C@H]1[C@@H]2C[C@H]3[C@@H]4N(C)c5ccccc5[C@]45C[C@@H]([C@@H]2[C@H]5O)N3[C@@H]1O [Ajmaline] | -0.48
CN(C)[C@@H]1C(=O)C(C(N)=O)=C(O)[C@@]2(O)C(=O)C3=C(O)c4c(O)ccc(Cl)c4[C@@](C)(O)[C@H]3C[C@@H]12 [Chlortetracycline HCl] | 0.05
CCCCCCCCCCCCCCCC[n+]1ccccc1 [Cetylpyridinium Chloride] | 20.2

Compound | z-score of subpopulation abundance
CC[C@@H](C(N)=O)N1CCCC1=O [Levetiracetam] | -0.12
O=c1[nH]c2ccccc2n1CCCN1CCC(n2c(=O)[nH]c3cc(Cl)ccc32)CC1 [Domperidone] | 0.44
C[C@@H]1O[C@@H](O[C@H]2C[C@@H](O)[C@]3(CO)[C@H]4[C@H](O)C[C@]5(C)[C@@H](C6=CC(=O)OC6)CC[C@]5(O)[C@@H]4CC[C@]3(O)C2)[C@H](O)[C@H](O)[C@H]1O [Ouabain] | -0.49
CC(=O)OCC1=C(C(=O)O)N2C(=O)C(N)C2SC1 (stereo not given) [7-Aminocephalosporanic acid] | 0.03
C=CCN1C[C@H](C(=O)N(CCCN(C)C)C(=O)NCC)C[C@@H]2c3cccc4[nH]cc(c34)C[C@H]21 [Cabergoline] | -0.37
C#C[C@]1(O)C=C[C@H]2[C@@H]3CCC4=CC(=O)CC[C@@H]4[C@H]3CC[C@@]21CC [Gestodene] | -0.17
CC(C)N(CCC(C(N)=O)(c1ccccc1)c1ccccn1)C(C)C (stereo not given) [Disopyramide] | -0.19
CC[C@H]1CN2CC[C@]3(C(=O)Nc4ccccc43)[C@@H]2C[C@@H]1/C(=C\OC)C(=O)OC [Rhynchophylline] | 0.73
Oc1cccc2cccnc12 [8-Hydroxyquinoline] | -0.54
COc1ccc2c3c([nH]c2c1)C(C)=NCC3 [Harmaline] | -6.26
CN1C(=O)COc2c(C(=O)NC3CN4CCC3CC4)cc(Cl)cc21 (stereo not given) [Azasetron HCl] | 0.35
C[C@@H]1CC[C@H]2[C@@H](C)C(=O)O[C@@H]3O[C@@]4(C)CC[C@@H]1[C@]32OO4 [Artemisinin] | -0.49
CCOC(=O)Nc1ccc(NCc2ccc(F)cc2)cc1N [Retigabine] | -0.05
CN(C)[C@@H]1C(=O)C(C(N)=O)=C(O)[C@@]2(O)C(=O)C3=C(O)c4c(O)cccc4[C@@](C)(O)[C@H]3C[C@@H]12 [Tetracycline HCl] | 0.07
C=CN1CCCC1=O.II [Povidone iodine] | 1.77
C[N+]12CCC(CC1)C(OC(=O)C(O)(c1ccccc1)c1ccccc1)C2 (stereo not given) [Clidinium Bromide] | -0.01
Cc1cc(C(C#N)c2ccc(Cl)cc2)c(Cl)cc1NC(=O)c1cc(I)cc(I)c1O (stereo not given) [Closantel] | 0.04
COc1ccc(C(CN(C)C)C2(O)CCCCC2)cc1 (stereo not given) [Venlafaxine HCl] | 0.07
CN(C)C(=O)Oc1ccc[n+](C)c1 [Pyridostigmine Bromide] | 0.11
CC(C)=CCOc1c2occc2cc2ccc(=O)oc12 [Imperatorin] | -1.03
